Most compounds without a hit are left out; they make up all but 8.1% or so of the library.
ELG1 repair inh: ELG1-dependent DNA repair inhibition; HEK293T ELG1-luciferase reporter, luminescence, 16 h; DNA damage induced by 5-fluorouridine; Potency, µM (series often up to 46.1 µM), inactives show at the highest dose activity change, negative = inhibition, usual class: inhibitors; actives 2.3% (n = 330,000); further: on the % scale 0 is the no-effect control and ±100 the full control effect; nearly all actives have a fitted effect of over 55% in size
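Overnight (16 hr) co-exposure of 2,000 cells/well to 5-fluorouridine and compound at 37 °C preceded detection. Luciferase was quantified via ONE-Glo luminescence; loss of signal denotes inhibition.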
KB-V1 MDR tox: KB-V1 MDR subline cytotoxicity; Potency, µM (highest dose often 46.1 µM), usual class: cytotoxic; AID 1347076; actives 3.4% (n = 400,000); KB-V1 MDR cells viability, CellTiter-Glo, 72 h; further: on the % scale 0 is the no-effect control and ±100 the full control effect; nearly all actives have a fitted effect of over 60% in size
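qHTS viability screen in drug-selected KB-V1 MDR cells: 72 h compound treatment at 37 degrees C, ATP luminescence end point.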
MCF10A rereplic: induces DNA re-replication in MCF 10a normal breast cells; MCF 10A DNA re-replication, Hoechst nuclear intensity, 48 h; Potency, µM (doses to about 46.1 µM), without a hit: at the highest dose activity, positive = re-replication, hits mostly activators; actives 2.9% (n = 350,000); further: % of control where 0% means no effect; nearly all actives have a fitted effect of over 50% in size
KB-3-1 tox: KB-3-1 parental cell cytotoxicity. Potency, µM (top dose mostly 46.1 µM), actives largely listed as cytotoxic. actives 1.4% (n = 400,000). AID 1347075. KB-3-1 viability, CellTiter-Glo ATP luminescence, 72 h; further: on the % scale 0 is the no-effect control and ±100 the full control effect; nearly all actives have a fitted effect of over 60% in size
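Parental KB-3-1 adenocarcinoma cells in phenol-red-free DMEM with 10% FBS were pin-treated with compounds at several concentrations, incubated 72 h at 37 °C, and viability read by CellTiter-Glo luminescence; concentration-effect curves were fitted after normalization.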
SW480 rerep: induces DNA re-replication in SW480 colon adenocarcinoma cells; Potency, µM (titrated, usually from 46.1 µM), inactives show at the top dose re-replication activation, most hits filed as activators; actives 1.8% (n = 340,000); SW480 DNA re-replication, Hoechst DNA content imaging, 48 h; further: % of control where 0% means no effect; nearly all actives have a fitted effect of over 55% in size
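Hoechst fluorescence of nuclei (405 nm excitation, 500-530 nm emission) measured by plate-scanning imager after 48 hr compound exposure at 37 C; re-replication scored as increased number of nuclei with elevated intensity.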
* marks the source's active call; other numbers are inactive results; ! = a repeat was not active. The call rests on the fitted dose curve; in most records, active means well fitted curve in the direction sought with a large enough effect; inconclusive means small, poorly fitted or top-dose-only effect, or another doubt; inactive means no such curve, though single readings can be large; an effect the other way counts as inactive or inconclusive. Potency means the concentration at half of the fitted maximal effect.

For COc1ccc(C(CNCC(O)COc2c(C)ccc(C)c2C)N(C)C)cc1 (stereo unspecified) the results were ELG1 repair inh -27.6%, KB-V1 MDR tox inactive, MCF10A rereplic 17.1%, KB-3-1 tox inconclusive and SW480 rerep 18.1%.
For O=C(CN1CCOCC1)Nc1ccc2c(c1)CCC2 the results were ELG1 repair inh inconclusive, KB-V1 MDR tox inactive, MCF10A rereplic 0.5%, KB-3-1 tox inactive and SW480 rerep 6.7%.
Screening COCCNC(=O)C1(C)CCN(C(=O)c2cccnc2Oc2ccccc2)C1 (stereo unspecified) returned KB-V1 MDR tox inactive and KB-3-1 tox inactive.
Screening CC(C)Oc1cccc(-c2ccnc(N3CCC(C(N)=O)CC3)n2)c1 returned KB-V1 MDR tox inactive and KB-3-1 tox inactive.
`COc1cccc(CNC(=O)c2nc(Cn3nc(C)c(Br)c3C)no2)c1` gave KB-V1 MDR tox inactive and KB-3-1 tox inactive.
`Cn1cnc([N+](=O)[O-])c1Oc1cccc2ccccc12` gave ELG1 repair inh -13.0%, KB-V1 MDR tox inconclusive, MCF10A rereplic 20.6µM*, KB-3-1 tox 20.6µM* and SW480 rerep inconclusive.
`CCc1n[nH]c(=S)n1/N=C/c1cc(Br)c(O)c(OC)c1` gave ELG1 repair inh 6.1%, KB-V1 MDR tox inconclusive, MCF10A rereplic -2.2%, KB-3-1 tox inactive and SW480 rerep 14.4%.
For N#Cc1cc2c(=O)n3ccccc3nc2n(-c2ccccc2Cl)c1=O the results were ELG1 repair inh inconclusive, KB-V1 MDR tox inactive, MCF10A rereplic 4.11µM*, KB-3-1 tox inconclusive and SW480 rerep 4.61µM*.
`N#Cc1cc2c(=O)n3ccccc3nc2n(Cc2cccnc2)c1=O` gave KB-V1 MDR tox inactive, MCF10A rereplic 11.6µM*, KB-3-1 tox inactive and SW480 rerep 2.31µM*.
For O=C(CN1C(=O)c2ccccc2S1(=O)=O)NC(Nc1ccccc1F)C(Cl)(Cl)Cl (stereo unspecified) the results were ELG1 repair inh 4.4%, KB-V1 MDR tox inconclusive, MCF10A rereplic 19.1%, KB-3-1 tox inconclusive and SW480 rerep 4.7%.
`Cc1csc(NC(=O)CSc2nc(C(C)C)nc3ccccc23)n1` gave ELG1 repair inh -6.0%, KB-V1 MDR tox 14.6µM*, MCF10A rereplic 18.4µM*, KB-3-1 tox inconclusive and SW480 rerep 26.1%.
Screening COc1ccc(Cn2c(=O)oc3ccccc32)cc1OC returned KB-V1 MDR tox 20.6µM* and KB-3-1 tox inconclusive.
`COc1ccc(N/N=C(/N=Nc2nc(C)cc(=O)[nH]2)c2ccccc2)cc1` gave ELG1 repair inh inconclusive, KB-V1 MDR tox inconclusive, MCF10A rereplic inconclusive, KB-3-1 tox 6.51µM* and SW480 rerep inconclusive.
Screening Cc1cc(C)nc(N2CCC(C(=O)NCc3ccco3)CC2)n1 returned ELG1 repair inh 6.5%, KB-V1 MDR tox 16.4µM*, MCF10A rereplic 2.5%, KB-3-1 tox inactive and SW480 rerep -7.2%.
`Cc1cccc(-c2cc(C(=O)N3CCCc4ccccc43)c3ccccc3n2)c1` gave ELG1 repair inh 7.31µM*, KB-V1 MDR tox inconclusive, MCF10A rereplic 9.7%, KB-3-1 tox inactive and SW480 rerep -1.2%.
`CC(C)CC(=O)NC(Nc1ccccc1F)C(Cl)(Cl)Cl` (stereo unspecified) gave ELG1 repair inh -10.5%, KB-V1 MDR tox inconclusive, MCF10A rereplic -5.7%, KB-3-1 tox inconclusive and SW480 rerep -8.9%.
Screening CCCc1cc(=O)oc2c3c(ccc12)OCN(Cc1ccccc1OC)C3 returned KB-V1 MDR tox inconclusive and KB-3-1 tox inactive.
O=C(Nc1ccccc1Cl)N1CCN(c2ccccn2)CC1 was read as ELG1 repair inh 6.2%, KB-V1 MDR tox 16.4µM*, MCF10A rereplic -1.0%, KB-3-1 tox inconclusive and SW480 rerep -18.5%.
Cc1ccc(C(=O)Nc2ncc(Cc3ccccc3)s2)o1 was read as ELG1 repair inh inconclusive, KB-V1 MDR tox inactive, MCF10A rereplic inconclusive, KB-3-1 tox 3.55µM* and SW480 rerep -19.5%.
For Cc1cc(C)n(-c2nc(NCC(C)O)c3c4c(sc3n2)COC(C)(C)C4)n1 (stereo unspecified) the results were ELG1 repair inh 14.6µM*, KB-V1 MDR tox inactive, MCF10A rereplic -2.0%, KB-3-1 tox inactive and SW480 rerep inconclusive.
For CC(C)N(C(=O)[C@H]1C[C@H](CC(=O)NCCc2ccccn2)C(=O)N2CCc3c([nH]c4cc(CCC(=O)N(C)C)ccc34)[C@]12C)C(C)C the results were ELG1 repair inh 21.0%, KB-V1 MDR tox inactive, MCF10A rereplic 1.4%, KB-3-1 tox inactive and SW480 rerep -14.9%.
Screening COc1ccc(CN2C(=O)CSCC2(C)C(=O)Nc2c(C)cccc2C)cc1OC (stereo unspecified) returned KB-V1 MDR tox inactive and KB-3-1 tox inactive.
Screening CCOc1cc(NS(=O)(=O)CC)c(OCC)cc1NC(=O)c1ccco1 returned ELG1 repair inh 16.4µM*, KB-V1 MDR tox inconclusive, MCF10A rereplic inconclusive, KB-3-1 tox inactive and SW480 rerep -7.9%.
CCc1nc(-c2ccc(OC)c(OC)c2)cc2cc(OC)c(OC)cc12 was read as ELG1 repair inh 25.9µM*, KB-V1 MDR tox inconclusive, MCF10A rereplic 6.8%, KB-3-1 tox inactive and SW480 rerep -3.3%.
For CSc1cccc(NC(=O)CN(C)S(=O)(=O)c2ccc3c(c2)CCCN3C(C)=O)c1 the results were KB-V1 MDR tox inactive and KB-3-1 tox inactive.
`CCOc1ccc2nc(SCC(=O)NC3CCCCC3)[nH]c2c1` gave ELG1 repair inh -3.3%, KB-V1 MDR tox 16.4µM*, MCF10A rereplic 11.0%, KB-3-1 tox inactive and SW480 rerep -1.6%.
Cc1cc(C)cc(N(C(=O)CNC(=O)c2cccs2)C(C(=O)NC2CCCC2)c2cccnc2)c1 (stereo unspecified) was read as ELG1 repair inh -6.6%, KB-V1 MDR tox inactive, MCF10A rereplic 20.6µM*, KB-3-1 tox inactive and SW480 rerep -0.3%.

Source: PubChem (National Center for Advancing Translational Sciences (NCATS))
